Screening results: PubChem BioAssay, Broad Institute
HIF activator = HIF pathway transcriptional activation; U2OS HRE-luciferase reporter, luminescence; normalized: DMSO 0%, desferrioxamine 100%; activation, % at 7.5 µM (by protocol); actives 0.32% (n = 300,000); AID 1910;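 active = mean activation of at least 10% of the iron chelator positive control signal, with at least half of replicates also reaching 10%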
AI-2 QS mod = modulates the Vibrio harveyi AI-2 quorum sensing system; Vibrio harveyi JMH597 AI-2 luminescence/OD600 ratio, 9 h; active compounds read low; strain lacks LuxN and CqsS sensors; 0 = neutral-control median; activity change, % at 7.5 µM; actives 0.4% (n = 300,000); in the data active = activity change below about -75%, passing the limit was not always enough;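 also: luminescence divided by OD600 gain over 9 h not by final OD600 alone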
ALR inh = blocks human ALR sulfhydryl oxidase activity | P55789 | purified ALR, DTT oxidation, H2O2 HRP-luminol luminescence | inhibition, % (concentration not given with the values) | actives 3.8% (n = 290,000) | AID 485317;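 active = mean replicate inhibition above about 79%, with every replicate also reaching it, limit read from the data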
Target sequence (P55789 whole entry, looked up): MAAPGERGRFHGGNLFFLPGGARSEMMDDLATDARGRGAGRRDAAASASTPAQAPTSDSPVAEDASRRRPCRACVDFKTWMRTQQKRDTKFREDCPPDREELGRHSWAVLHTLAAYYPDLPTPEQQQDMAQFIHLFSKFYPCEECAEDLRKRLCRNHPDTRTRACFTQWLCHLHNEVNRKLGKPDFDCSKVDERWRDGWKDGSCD
SUMO Mot1 rescue = inhibitors of SUMOylation pathway: yeast Mot1-301 growth rescue | S. cerevisiae Mot1-301 growth rescue, ATP luminescence, 38.5C; percent above DMSO median, 100 means doubled | growth rescue, % at 18.8 µM | actives 1% (n = 320,000);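 active = every valid replicate shows activation above 250% relative to neutral control wells; inactive = the rest, any valid replicate at or below 250%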;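 also: OY570 slx delta 5 strain wells were the positive control but not used for scaling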
* marks the source's active call; other numbers are inactive results. Only some compounds are listed: those with a hit (about 4.8% of all), similar ones and a draw of the others.

What do the screens show for `CC(=O)N(CC(=O)O)c1ccccc1`?
HIF activator: 0; AI-2 QS mod: 11; ALR inh: 3; SUMO Mot1 rescue: -13

How did C[C@H]1[C@H](C)CC[C@]2(C(=O)O)CC[C@]3(C)C(=CC[C@@H]4[C@@]5(C)C[C@@H](O)[C@H](O)C(C)(C)[C@@H]5CC[C@]43C)[C@H]12 do in these assays?
HIF activator: 0; AI-2 QS mod: 24; ALR inh: -6; SUMO Mot1 rescue: 510*

What do the screens show for `CC(CCc1ccc(O)cc1)NCCc1ccc(O)c(O)c1` (stereo unspecified)?
HIF activator: -1; AI-2 QS mod: 22; ALR inh: 99*; SUMO Mot1 rescue: -17

How did S=c1[nH]nc(C2CCCCC2)n1/N=C/C(Cl)=C\c1ccccc1 do in these assays?
HIF activator: 1; AI-2 QS mod: 21; ALR inh: 16; SUMO Mot1 rescue: -28

Results for COc1cc2cccc(OC)c(=O)c2c(OC)c1OC ?
HIF activator: 0; AI-2 QS mod: 30; ALR inh: -8; SUMO Mot1 rescue: 757*

Results for O=C(Nc1cccnc1)c1ccc2ccccc2c1O ?
HIF activator: 3; AI-2 QS mod: 3; ALR inh: 91*; SUMO Mot1 rescue: -3

How did O=c1c(-c2ccco2)[n+]([O-])c2ccccc2n1OCc1ccccc1F do in these assays?
HIF activator: 0; AI-2 QS mod: 5; ALR inh: 97*; SUMO Mot1 rescue: 10

How did COc1ccc(-n2ncc3c2CC(C)(C)CC3NC(=O)CN2CCOC2=O)cc1 (stereo unspecified) do in these assays?
HIF activator: 1; AI-2 QS mod: 9; ALR inh: -9; SUMO Mot1 rescue: -8

What do the screens show for `COc1cccc(N2C(=O)CC(N3CCN(C(=O)c4ccco4)CC3)C2=O)c1` (stereo unspecified)?
HIF activator: -1; AI-2 QS mod: 16; ALR inh: -3; SUMO Mot1 rescue: -19

Results for CCn1cc(C2=NC(CC(C)C)CO2)c2ccccc21 (stereo unspecified) ?
HIF activator: 1; AI-2 QS mod: 34; ALR inh: 26; SUMO Mot1 rescue: -25

Results for CCOC(=O)c1ccc(S(=O)(=O)N2CCN(C/C=C/c3ccccc3)CC2)cc1 ?
SUMO Mot1 rescue: 10

What do the screens show for `COc1ccccc1N1CCN(S(=O)(=O)c2cccc(F)c2)CC1`?
HIF activator: 0; AI-2 QS mod: 23; ALR inh: 97*; SUMO Mot1 rescue: -24

How did CC1CCCC1/C(=N/O)c1ccccc1 (stereo unspecified) do in these assays?
HIF activator: -4; AI-2 QS mod: -5; ALR inh: 2; SUMO Mot1 rescue: -12

Results for COc1ccc(/C=C2\SC(=Nc3ccccc3OC)NC2=O)cc1 ?
HIF activator: -44; AI-2 QS mod: 4; ALR inh: 8; SUMO Mot1 rescue: 13

How did O=C(CSC1=NC(=O)C(Cc2ccccc2)C(=O)N1)Nc1ncc(Br)cc1Br (stereo unspecified) do in these assays?
HIF activator: 0; AI-2 QS mod: 0; ALR inh: inconclusive; SUMO Mot1 rescue: 327*

How did CC(=O)NC(c1ccc(Cl)cc1Cl)c1ccc2cccnc2c1O (stereo unspecified) do in these assays?
HIF activator: 246*; AI-2 QS mod: -84*; ALR inh: -4; SUMO Mot1 rescue: inactive

Results for Cc1ccc(Nc2ccc(NCc3ccccc3)nn2)cc1C ?
AI-2 QS mod: -69; ALR inh: 27; SUMO Mot1 rescue: 7

What do the screens show for `CC(=O)c1ccc(N2CCN(c3ncccn3)CC2)cc1`?
HIF activator: 1; AI-2 QS mod: 35; ALR inh: 1; SUMO Mot1 rescue: -15

What do the screens show for `CCN(CCNC(=O)c1cc(C)nn1-c1ccccc1)c1ccccc1`?
HIF activator: 0; AI-2 QS mod: 11; ALR inh: 99*; SUMO Mot1 rescue: -13

Results for COc1ccc(-c2nc(=S)[nH][nH]2)cc1OC ?
HIF activator: 1; AI-2 QS mod: 20; ALR inh: 100*; SUMO Mot1 rescue: -18

Results for C(=C\c1nc2ccccc2[nH]1)/c1ccccc1 ?
HIF activator: -4; AI-2 QS mod: 22; ALR inh: 98*; SUMO Mot1 rescue: -39

What do the screens show for `COc1cccc(-c2nc3c(c(=O)[nH]c(=O)n3Cc3ccccc3)n2CCO)c1OC(F)F`?
HIF activator: -1; ALR inh: -1; SUMO Mot1 rescue: 5

How did Cc1ccc(NC(=O)COc2ccc(/C(N)=N/O)cc2)cc1C do in these assays?
HIF activator: 0; AI-2 QS mod: 27; ALR inh: 99*; SUMO Mot1 rescue: -14

What do the screens show for `O=C(NCCO)C(=O)Nc1cc2c3c(c1)CCC(=O)N3CCC2`?
HIF activator: 0; AI-2 QS mod: 13; ALR inh: -8; SUMO Mot1 rescue: 21

How did CCc1n[nH]c(=S)n1/N=C/c1cc(Br)c(O)c(OC)c1 do in these assays?
HIF activator: -1; AI-2 QS mod: 38; ALR inh: 68; SUMO Mot1 rescue: -20

How did Cc1cc2ncc(S(C)(=O)=O)c(N)n2n1 do in these assays?
HIF activator: 0; AI-2 QS mod: -1; SUMO Mot1 rescue: 58

How did O=c1cc(-c2ccc(O)cc2)oc2c(O)c(O)c(O)c(O)c12 do in these assays?
ALR inh: 86*; SUMO Mot1 rescue: -11

How did COc1cc(OC)cc(OC(=O)C2CCN(C(=O)c3ccc(F)cc3)CC2)c1 do in these assays?
HIF activator: -1; AI-2 QS mod: 10; ALR inh: 9; SUMO Mot1 rescue: 69

How did CCC(=O)N1c2ccc(S(=O)(=O)CCC(=O)N3CCN(c4ccccc4F)CC3)cc2CC1C (stereo unspecified) do in these assays?
HIF activator: 0; AI-2 QS mod: 39; ALR inh: -1; SUMO Mot1 rescue: 8

What do the screens show for `COCCNC(=O)CS(=O)Cc1nc(-c2ccccc2C)oc1C` (stereo unspecified)?
HIF activator: 0; AI-2 QS mod: 17; ALR inh: 98*; SUMO Mot1 rescue: 7

How did C/C(=N\NC(=S)Nc1c(C)cccc1C)c1cc2ccccc2o1 do in these assays?
HIF activator: 0; AI-2 QS mod: 15; ALR inh: 0; SUMO Mot1 rescue: 322*

Results for O=C(c1ccc2c(=O)n(Cc3ccccc3Cl)c(=S)[nH]c2c1)N1CCCC1 ?
HIF activator: -1; AI-2 QS mod: 14; ALR inh: 0; SUMO Mot1 rescue: -19

How did CCC(Oc1ccccc1)C(=O)Nc1ccccc1N1CCCC1 (stereo unspecified) do in these assays?
HIF activator: 0; AI-2 QS mod: 8; ALR inh: 32; SUMO Mot1 rescue: 2

How did CCC1(C)OC(=O)NN(c2ccc(C)cc2)C1(C)O (stereo unspecified) do in these assays?
HIF activator: 0; AI-2 QS mod: 17; ALR inh: 95*; SUMO Mot1 rescue: -9

What do the screens show for `COc1cccc(-c2nc(CS(=O)(=O)CC(=O)NCCC(C)C)c(C)o2)c1`?
HIF activator: 0; AI-2 QS mod: 15; ALR inh: 25; SUMO Mot1 rescue: -6

How did CCCCOC(=O)c1ccc(NC(=O)CSC2=Nc3ccccc3C3CC=NN23)cc1 (stereo unspecified) do in these assays?
HIF activator: 0; AI-2 QS mod: 29; ALR inh: 100*; SUMO Mot1 rescue: 4

Results for COc1ccc(Oc2nc(-c3ccccn3)ncc2OC)cc1 ?
HIF activator: 0; AI-2 QS mod: 38; ALR inh: 1; SUMO Mot1 rescue: -7
